The text below walks through data of ChEMBL document CHEMBL4296182, “CO-ADD screening of NIH NCI Diversity Set V”.

Measured potencies and affinities stand elsewhere.

For the experiment, the system named is Cryptococcus neoformans. Particulars: Concentration 20 uM; ASSAY_TEST Inhibition of Fungal Growth; detection method Resazurin; Absorption (OD600-OD570); plate type 384well; NBS; CORNING #3640. (Resazurin is reduced to fluorescent resorufin, in cell work by metabolically active cells.)
Usually Inhibition stands for the relative decrease from the control value, in per cent. Turning to `O=C(Nc1cccc(Cl)c1)Nn1cnnc1`, the Inhibition was -3.41%.
With `CN1CCC=C(C(=O)N2c3ccccc3Sc3ccc(Cl)cc32)C1.O=C(O)CCC(=O)O`, the Inhibition is given as -4.64%.
Next, `Nc1nc(O)c2nn(-c3ccccc3)nc2n1`: 29.86%; `O=[N+]([O-])c1ccc(NN=C(c2ccccc2)c2ccccc2)nc1`: -2.84%.
In the case of `CC1(c2ccc3ccccc3c2)CCC(=O)O1` (stereo not drawn), the Inhibition is -9.46%.
Next, `CCCCNC(=O)Nc1ccccc1CC`: -6.96%.
The value for `Nc1ccc(C(=O)C(=O)c2ccc(N)cc2)cc1` was 25.61%.
With `COC(=O)Cc1[nH]c(Cl)nc1C(N)=O`, the Inhibition stood at 7.24%.
Take `CN(C)c1ccc(/C=C/C(=O)c2cc(Cl)ccc2O)cc1`: the Inhibition is given as -6.08%.
Next, `N#CCc1cnc2ccccc2n1`: -9.92%; `Cn1c(=O)c2nc(CNc3ccc(C(=O)O)cc3)[nH]c2n(C)c1=O`: 17.72%; `COc1cccc(-c2nnc(N)o2)c1`: -2.41%.
For the compound `O=C(c1cccnc1)N1CCN(c2ccccc2Cl)CC1`, the Inhibition was -13.57%.
The value for `Cn1cnc([N+](=O)[O-])c1Sc1nc[nH]n1` was -9.11%; that for `CC(=O)Nc1nc(C)c(CCC2OCCO2)c(O)n1` was 22%; that for `NC(=O)c1nnsc1-c1ccc(-c2snnc2C(N)=O)cc1` was -13.62%.
The value for `C[C@]12CC[C@H](O)CC1=CC[C@@H]1[C@@H]2CC[C@]2(C)c3n[nH]cc3C[C@@H]12` was -13.74%.
The value for `Cc1ccccc1NC(=O)C(=O)Nc1ccccc1C` was 7.92%; that for `COc1ccn(C2CCCCO2)c(=O)n1` (stereo not drawn) was -5.3%; that for `Cn1c(=O)c2c(nc(N3CCOCC3)n2C)n(C)c1=O` was -9.23%.
Take `N#CC1=C(Nc2ccccc2Cl)SC(c2ccncc2)NC1=O` (stereo not drawn): the Inhibition is on record as -0.15%.
As to `CC(C)c1ccc(-c2nc3ccccc3s2)cc1`, the Inhibition is on record as -7.1%.
Next, `Nc1cc2c3c(cccc3c1)C(=O)N(CCN1CCCC1)C2=O`: -3.61%; `O=C1NCN(CCO)CN1`: -3.9%; `c1ccc(-c2cc3ccccc3[nH]2)cc1` [2-PHENYL-1H-INDOLE]: -3.77%.
In the case of `FC(F)(F)c1nc2nc(Cl)c(Cl)nc2n1CCCN1CCOCC1`, the Inhibition came out at 38.81%.
The value for `CCOC(=O)c1cc2c(OC)c(OC)ccc2c2ncc(C#N)c(O)c12` was 44.69%.
Take `NC(CC(=O)Nc1cc(C(F)(F)F)ccc1Cl)=NO`: the Inhibition is -11.78%.
For the compound `CCOc1ccc(NC(=O)Nc2cc(C(C)C)ccc2C)cc1`, the Inhibition was 21.16%.
The value for `CN1CN(C)C(c2ccncc2)=C1c1ccncc1` was -1.9%; that for `N#Cc1nnn(-c2ccc(Cl)cc2)c1N` was -4.67%.
For the compound `CCOC(=O)CSc1nc2nc(Cl)c(Cl)[nH]c-2n1`, the Inhibition is reported as 3.6%.
The value for `Cn1c(=O)c2c(nc(Cc3ccc(N)cc3)n2C)n(C)c1=O` was -5.25%; that for `CCC(C)(C)c1ccc(Oc2cccc(C(=O)O)c2)cc1` was -6.24%.
Next, `CNC(=O)Nc1ccc(S(N)(=O)=O)cc1`: 0.61%.
Next, `CCOC(=O)CCCN(c1[nH]c(C)c(C)c1C#N)S(=O)(=O)c1ccc(C)cc1`: -4.37%; `COc1cc(Cl)c(CC(=O)c2c[nH]c3ccccc23)cc1OC`: -1.97%.
`N#CC1=C(Nc2ccccc2Cl)SC(c2ccccc2O)NC1=O` (stereo not drawn): the Inhibition is on record as -3.28%.
